High-throughput results (PubChem)
p53 reactivation: restores transcriptional activity of mutant p53; H1299 p53-A138V BP100-luciferase reporter, luminescence, 24 h; AID 504706; Potency, µM (series often up to 92.2 µM), actives largely listed as activators; 0.063% of 320,000 active; also: nearly all actives have a fitted effect of over 45% in size
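H1299 (p53-null), stable ts p53-A138V + BP100-Luc; 1000 cells/well, Opti-MEM/10% FBS; cpd 4 pt, 1:5; 24 h, 37 deg C, 5% CO2; detection reagent 10 min RT; luminescence.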
Giardia kill: kills Giardia lamblia; Giardia lamblia trophozoite viability; activity change, % at 7.66 µM, hits read low; 0.15% of 340,000 active; in the data active = activity change below about -80%; inconclusive = between about -30% and that limit;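 also: parasites exposed to compound for two days anaerobically before the ATP read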
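Killing of trophozoites was scored by loss of ATP luminescence after a 48 hrs anaerobic exposure to compounds at 37 deg C, using 100 cells per well.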
ClpP mod: qHTS Assay for Activators of ClpP; purified B. subtilis ClpP, FRET peptide cleavage, 20 min; 1.9% of 340,000 active; Potency, µM (titrated, usually from 57.5 µM); ATP-dependent Clp protease proteolytic subunit (Bacillus subtilis (strain 168)), P80244; AID 651965, 2013; active = well fitted falling curve with a large enough effect; inconclusive = small, poorly fitted or top-dose-only effect; inactive = no such curve, though single readings can be large or run the other way; also: the source files actives as falling curves though it sought activators and does not explain the sign; nearly all actives have a fitted effect of over 65% in size
Target sequence (P80244 whole entry, looked up): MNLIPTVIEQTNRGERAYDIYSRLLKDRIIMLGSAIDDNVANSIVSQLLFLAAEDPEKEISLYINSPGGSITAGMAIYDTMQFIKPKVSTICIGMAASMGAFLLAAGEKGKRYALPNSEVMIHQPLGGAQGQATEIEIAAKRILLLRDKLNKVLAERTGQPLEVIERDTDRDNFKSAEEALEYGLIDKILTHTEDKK
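ClpP 10 microg/mL final, pH 8 Tris/KCl buffer with BSA, glycerol, Tween-20; compound pinned in; FRET-FV substrate; RT 20 min; Ex320/Em430; ΔFRET vs ADEP 5.8 microM, DMSO, no enzyme.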
uPA surface inh: blocks generation of uPA at the cell surface; cell surface uPA generation assay, qHTS; Potency, µM (series often up to 38.3 µM), usual class: inhibitors; 0.31% of 330,000 active; AID 540303; active = well fitted inhibition curve with a large enough effect; inconclusive = small, poorly fitted or top-dose-only effect; inactive = no such curve, though single readings can be large or run the other way; tested in mouse RAW 264.7 cells; also: nearly all actives have a fitted effect of over 55% in size
B2AR arrestin: beta2AR (human) beta-arrestin recruitment activity; 0.02% of 330,000 active; Potency, µM (series often up to 46.1 µM), hits mostly activators; beta-arrestin recruitment to beta2AR, cell-based reporter; AID 492947; P07550; also: nearly all actives have a fitted effect of over 65% in size
Target sequence (P07550 whole entry, looked up): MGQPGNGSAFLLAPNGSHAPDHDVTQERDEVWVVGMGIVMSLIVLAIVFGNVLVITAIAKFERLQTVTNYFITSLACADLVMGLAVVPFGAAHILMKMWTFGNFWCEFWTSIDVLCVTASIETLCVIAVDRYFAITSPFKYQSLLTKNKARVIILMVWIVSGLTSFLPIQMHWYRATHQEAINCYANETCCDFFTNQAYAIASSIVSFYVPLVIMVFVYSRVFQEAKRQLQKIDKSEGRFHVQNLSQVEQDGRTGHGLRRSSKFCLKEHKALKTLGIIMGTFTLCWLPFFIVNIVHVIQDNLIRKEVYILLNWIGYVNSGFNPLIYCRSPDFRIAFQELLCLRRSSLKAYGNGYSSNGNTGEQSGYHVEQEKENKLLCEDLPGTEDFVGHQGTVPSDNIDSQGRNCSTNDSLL
Mito fusion act: blocks mitochondrial division or promotes mitochondrial fusion. S. cerevisiae fusion-defective mutant growth rescue, CellTiterGlo 48 h. Potency, µM (series often up to 46.1 µM), actives largely listed as activators. 0.23% of 320,000 active. AID 485298; also: nearly all actives have a fitted effect of over 45% in size
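Luminescent cell viability in 1536-well qHTS format served as the measure of rescued growth in ts fusion-mutant S. cerevisiae cultured on non-fermentable YPEG for 48 hours at 37C.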
Numbers stand for hits; – = inactive; ? = inconclusive; · = not tested or not shown. Most compounds without a hit are left out; they make up all but 2.1% or so of the library. Unless noted, calls follow the shape of the dose curve; as a rule, active = well fitted curve in the direction sought with a large enough effect; inconclusive = small, poorly fitted or top-dose-only effect, or another doubt; inactive = no such curve, though single readings can be large; an effect the other way counts as inactive or inconclusive.

SMILES | p53 reactivation | Giardia kill | ClpP mod | uPA surface inh | B2AR arrestin | Mito fusion act
CCC(=O)NC(c1cccc([N+](=O)[O-])c1)c1c(OC(C)=O)ccc2ccccc12 (centres undefined) | – | – | 28µM | – | – | –
COc1cccc(-c2nc(CCl)cs2)c1OC | – | – | – | · | – | –
CC1CC(=O)N(CC(=O)Nc2ccc(OC(F)(F)F)cc2)c2ccccc2S1 (centres undefined) | · | · | – | · | · | ·
COc1ccc(C(=O)NCC(c2ccc3c(c2)OCO3)N2CCOCC2)cc1OC (centres undefined) | · | · | – | · | · | ·
COc1ccc(C2N3CC4(C)CN2CC(c2ccccc2)(C3)C4=O)cc1 (centres undefined) | · | · | – | · | · | ·
Cc1ccc(S(=O)(=O)Oc2ccc(C3C4=C(CCCC4=O)N(CCC(=O)O)C4=C3C(=O)CCC4)cc2Cl)cc1 | – | – | 25µM | – | – | –
CC(=O)N1CCc2c(sc3c2c(=O)n(CCc2ccccc2)c(=O)n3Cc2ccc(F)cc2)C1 | · | · | – | · | · | ·
CCSc1nnc(-c2cccs2)o1 | ? | – | 28µM | – | – | –
Cc1nc(C)c(-c2csc(Nc3ccc(N)cc3)n2)s1 | · | – | – | 4.5µM | – | –
COc1cc2ccccc2cc1C(=O)Nc1ccc(N2CCN(C)CC2)cc1 | 20µM | – | – | – | – | –
O=C1/C(=C\c2ccc(O)c(O)c2)SC(=S)N1Cc1ccccc1 | – | – | · | – | – | 13µM
CCc1ccc(CNc2ccc3c(c2)ncn3C)cc1 | ? | – | 28µM | · | – | –
Cc1ccc2nc3c(cc(C#N)c(=O)n3-c3nccs3)c(=O)n2c1 | – | – | 2.5µM | – | – | –
COc1cccc(N2CCN(C(=O)Cn3c(-c4cccs4)cc4ccccc43)CC2)c1 | · | · | 15.8µM | · | · | ·
CCOc1ccc(C(=O)Nc2ccc(N3CCN(C)CC3)cc2)cc1Br | – | – | 18µM | – | – | –
N=c1c2c(n(Cc3ccc(Cl)c(Cl)c3)c3c1CCC3)CCCC2 | – | – | – | – | – | –
C=C(C)c1cccc(C(C)(C)NC(=O)N2CCN(C)CC2)c1 | – | – | – | – | – | –
COCCNC(=O)c1c(C)oc2nc(C)nc(N3CCOCC3)c12 | · | · | – | · | · | ·
COc1ccc(CN2CCc3c([nH]c4ccccc34)C2)c(OC)c1C | · | – | 28µM | – | – | –
COc1ccc(-c2nc(CC(=O)O)cs2)cc1 | – | – | 22.4µM | – | – | –
CSc1nc2c(c(=O)[nH]1)C(c1ccccc1)C1=C(CC(C)(C)CC1=O)N2 (centres undefined) | – | – | · | – | – | –
Cc1ccc(C2C=C(c3ccccc3OC(F)F)Nc3ncnn32)cc1 (centres undefined) | – | – | 22µM | – | – | –
Cc1cc(C)c2cc(CN(CCO)Cc3nnnn3Cc3ccc(F)cc3)c(=O)[nH]c2c1 | – | – | 20µM | – | – | –
Cc1ccc(C(=O)Nc2cc(Cl)ccc2N2CCCCC2)s1 | – | – | ? | – | – | –
CC(C)(C)OC(=O)[C@H](Cc1ccccc1)NC(=O)c1nc[nH]c1C(=O)N[C@@H](Cc1ccccc1)C(=O)OC(C)(C)C | – | – | – | ? | – | –
SMILES | p53 reactivation | Giardia kill | ClpP mod | uPA surface inh | B2AR arrestin | Mito fusion act
COc1cc(C(=O)Oc2c(CN3CCOCC3)cc(Cl)c3cccnc23)cc(OC)c1OC | – | – | – | ? | 3.5µM | –
Cc1cc(Nc2ccc3c(c2)OCCO3)c2ccccc2n1 | – | – | – | – | – | –
CCOc1ccccc1CNC(=O)c1oc2c(c1C)-c1[nH]ncc1CC2 | · | · | – | · | · | ·
CCOC(=O)[C@]12CCCC=C1N(CCc1ccc(OC)c(OC)c1)C(=O)[C@H](CC(=O)N1CCCC1)C2 | · | · | – | · | · | ·
CC1CCN(CCCNC(=O)c2cc(Sc3ccc(F)cc3)nc3ccccc23)CC1 | · | · | – | · | · | ·
Cc1ccc(S(=O)(=O)N(CC(=O)N/N=C/c2cccc(C)c2)c2cccc3cccnc23)cc1 | · | – | 25µM | – | · | –
O=C(Nc1nc2c(Cl)cccc2s1)c1ccc([N+](=O)[O-])o1 | ? | -101 | – | – | – | –
COCCn1c(N)c(C(=O)NCC2CCCO2)c2nc3ccccc3nc21 (centres undefined) | – | – | ? | – | – | –
CCCCn1c(-c2ccc(Cl)cc2)nc2c(=O)n(C)c(=O)[nH]c21 | ? | – | 11.2µM | – | – | –
COc1cccc2[nH]c3c(N4CCC5(CC4)OCCO5)ncnc3c12 | – | – | – | – | – | –
O=C(NCC(=O)N1CCN(c2ncccn2)CC1)c1ccc(F)cc1 | ? | – | 14.1µM | – | – | –
O=c1oc2ccc(Br)cc2cc1-c1nc2c(s1)CCc1ccccc1-2 | · | – | – | · | · | ·
CN(C)c1ccc(/C=C\C=C/c2ccnc3ccccc23)cc1 | · | · | – | · | · | ·
COc1ccc(-c2cc(=O)oc3c(O)c(O)ccc23)cc1 | – | – | ? | – | – | –
COc1cccc(CSc2nc3n(n2)C(c2cccs2)C(C(=O)Nc2ccccc2C)=C(C)N3)c1 (centres undefined) | · | · | – | · | · | ·
Cc1ccc(OCCCC(=O)N2CCOCC2)cc1 | – | – | 10µM | – | – | –
CCCCOC(=O)Nc1nnc(-c2ccccc2OC)s1 | – | – | ? | – | – | –
O=C(CN1C(=O)COc2ccc(S(=O)(=O)NC3CCCC3)cc21)NCc1ccccc1Cl | · | · | – | · | · | ·
COc1ccc(-c2nsc3c(N4CCCCC4C)ncnc23)cc1 (centres undefined) | – | ? | – | 3.16µM | – | –
O=C(Cn1c(-c2cccs2)cc2cc(F)ccc21)N1CCN(c2cccc(Cl)c2)CC1 | · | · | 28µM | · | · | ·
O=C(CSc1nc2c([nH]c3ccccc32)c(=O)n1-c1ccc(F)cc1)Nc1ccc2c(c1)OCCO2 | · | · | 22.4µM | · | · | ·
CCCN1C=CC(=C2C(=O)c3ccccc3C2=O)C=C1 | – | -97.0 | – | · | – | –
N#C/C(=C\c1c(N2CCC(C(N)=O)CC2)nc2ccccn2c1=O)C(=O)NCc1ccco1 | – | – | 25.1µM | – | – | –
COc1cc(-c2nnc(CSc3nnc(Nc4ccc(Oc5ccccc5)cc4)s3)o2)cc(OC)c1OC | – | – | 25µM | – | – | –
CCCSc1nc2sc3c(c2c(=O)n1-c1ccc(C)c(Cl)c1)CCN(C(C)=O)C3 | · | · | – | · | · | ·
CCCNc1c(NS(=O)(=O)c2ccc(Br)cc2)c(=O)oc2ccccc12 | – | – | · | – | – | 8.9µM
